Compound activity from PubChem.
FLuc inh = firefly luciferase inhibition; Potency, µM (highest dose often 57.1 µM), for the others: at the top dose activity change, negative = inhibition, hits mostly inhibitors; P08659; 72,000 tested, 2.2% active; purified firefly luciferase, luminescence, 8 min; AID 411; further: on the % scale 0 is the no-effect control and ±100 the full control effect; nearly all actives have a fitted effect of over 40% in size
Target sequence (P08659 whole entry, looked up): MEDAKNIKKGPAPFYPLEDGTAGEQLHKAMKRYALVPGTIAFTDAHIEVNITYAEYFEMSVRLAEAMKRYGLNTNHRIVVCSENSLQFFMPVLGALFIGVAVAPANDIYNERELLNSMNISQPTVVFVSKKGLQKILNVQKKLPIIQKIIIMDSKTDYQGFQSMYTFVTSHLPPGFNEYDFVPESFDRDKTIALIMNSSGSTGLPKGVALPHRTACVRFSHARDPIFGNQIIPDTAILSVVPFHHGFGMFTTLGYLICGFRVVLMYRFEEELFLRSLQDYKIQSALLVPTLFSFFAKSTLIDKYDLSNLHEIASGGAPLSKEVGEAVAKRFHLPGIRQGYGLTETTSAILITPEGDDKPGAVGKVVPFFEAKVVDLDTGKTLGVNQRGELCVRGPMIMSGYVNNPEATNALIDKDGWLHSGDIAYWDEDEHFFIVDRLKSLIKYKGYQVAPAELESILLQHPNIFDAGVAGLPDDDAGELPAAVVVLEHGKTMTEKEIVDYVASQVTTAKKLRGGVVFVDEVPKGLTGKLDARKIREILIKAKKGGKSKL
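Substrate buffer containing 10 uM ATP (pH 7.2 imidazole, Mg2+, KCl, detergent, BSA) is dispensed, compound pinned in, then luciferase/luciferin detector mix added. After 8 min at ambient temperature, light output is measured.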
IkB signaling = suppresses IkB signaling in ABC-DLBCL reporter cells | ABC-DLBCL IkBa-CBG/CBR dual luciferase ratio, 4 h; response scale: scaled: untreated 0%, proteasome inhibitor 100% | Potency, µM (series often up to 57.1 µM), for inactives: at the highest dose IkBa stabilization activation | 110,000 tested, 0.04% active; active means well fitted curve in the direction sought with a large enough effect in the signal ratio, not every such curve was filed as active; inconclusive means small, poorly fitted or top-dose-only effect, or a change in a side signal; the % refers to the signal ratio;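 further: the direction sought is a rising ratio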
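Curves were fitted separately to fusion (green), unfused (red) and ratio luminescence, then classed by r2, magnitude and activity. Cells: OCI-Ly3, 4 h compound plus doxycycline at 37C; 10 uM MG-132 defined full response.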
p53ts 32C kill = cytotoxicity in p53ts cells at permissive temperature; H1299-p53A138V at 32C, ATP luminescence viability, 24 h; AID 924; Potency, µM (series often up to 46.1 µM), without a hit: at the highest dose activity change, negative = cytotoxicity, most hits filed as cytotoxic; 130,000 tested, 0.93% active;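 further: 0% = DMSO and -100% = full killing by reference compound; nearly all actives have a fitted effect of over 55% in size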
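Cells: H1299 p53ts (A138V), 600/well, pre-incubated 16–30 h at 37C. Cpd up to 46 uM, 24 h, 32C. Readout: ATPlite luminescence, 20 min RT. Normalization: DMSO vs tamoxifen 100 uM. AC50 by Hill equation.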
p53ts 39C kill = kills p53ts cells at the nonpermissive temperature. H1299-p53A138V viability at 39C, ATP luminescence, 24 h. Potency, µM (top dose mostly 46.1 µM), without a hit: at the highest dose activity change, negative = cell killing, actives largely listed as cytotoxic. 130,000 tested, 1.5% active; further: on the % scale 0 is the no-effect control and ±100 the full control effect; nearly all actives have a fitted effect of over 55% in size
Peg3 imprint = inducers of genomic imprint erasure in mouse ES cells; 110,000 tested, 0.02% active; mouse ES Peg3-LacZ reporter, beta-gal luminescence, 40 h; Potency, µM (doses to about 60.7 µM), for the others: at the highest dose activity change, positive = activation, usual class: activators
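Readout: BetaGlo luminescence (5 min, room temp) for LacZ from the normally silent maternal Peg3 allele in female Peg3LacZ-Neo ES cells. Cells 300/well, 40 h, 37C, 5% CO2. Data normalized per plate to negative controls.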
* hit, by the source's call; ? = inconclusive; nt = no result shown; ! = a repeat was not active; [ ] = remark or other dose. Rows were chosen to be rich in hits. Some 2.4% of all compounds tested hit in one or more screens of this group. Unless noted, the call rests on the fitted dose curve; in most records, active means well fitted curve in the direction sought with a large enough effect; inconclusive means small, poorly fitted or top-dose-only effect, or another doubt; inactive means no such curve, though single readings can be large; an effect the other way counts as inactive or inconclusive. Potency means the concentration at half of the fitted maximal effect.

SMILES	FLuc inh	IkB signaling	p53ts 32C kill	p53ts 39C kill	Peg3 imprint
Cc1ccc(S(=O)(=O)c2c(C)nn(C(C)(C)C)c2OC(=O)c2ccco2)cc1	-0.2%	?	?	25.1µM*	-18.6%
O=C(Cn1c(=O)oc2cc(S(=O)(=O)NC3CCCC3)ccc21)Nc1ccc(F)c(F)c1	nt	?	-0.5%	-9.5%	-6.7%[10.9 µM]
COC(=O)c1ccc2c(=O)n(CCCCCC(=O)N3CCN(c4ccccc4)CC3)c(=O)[nH]c2c1	-0.8%	?	?	?	-7.9%
CCCCOc1ccc(C(=O)Nc2cccc(C)n2)cc1	12.6µM*	?	12.6µM*	15.8µM*	2.9%
CCOc1ccc(NC(=O)c2sc3nc4c(cc3c2N)CCCCCC4)cc1	nt	-0.9%	?	12.6µM*	-7.9%[10.9 µM]
O=c1c(-c2cc(F)cc(F)c2)nc2cnc(N3CCNCC3)nc2n1Cc1ccc(F)cc1	1.5%[11.4 µM]	-0.8%[11.4 µM]	?	?	-47.4%
c1ccc2nc(-c3nc4ccccc4[nH]3)ccc2c1	0.794µM*	?	3.16µM*	2µM*	-94.0%
CC1N(C)c2cc(NC(=O)c3ccco3)ccc2C1(C)C (stereo not given)	15.8µM*	?	?	?	-20.7%
CCCOc1ccc(CN2C(=O)C(=O)c3cccc(C)c32)cc1	nt	0.5%	42.9%	15.8µM*	-26.1%[10.9 µM]
CC(=NC1CCCC1)c1c(C)[nH]n(-c2nc3ccccc3s2)c1=O	12.6µM*	nt	nt	nt	nt
CN(C)S(=O)(=O)c1ccc(C(=O)NCCSc2c(-c3ccc(Br)cc3)[nH]c3ccccc23)cc1	nt	?	8.7%	-14.6%	-20.4%[10.9 µM]
CCOc1ccc(-c2c(C)nn3c(C)c(C(=O)NCC(C)c4ccccc4)cnc23)cc1OCC (stereo not given)	nt	?	-2.0%	16.2%	-22.3%[10.9 µM]
COc1ccc(-c2cnc(SCC(=O)Nc3ccc4c(c3)OCO4)n2Cc2ccco2)cc1	-7.6%	?	0.8%	36.3%	-22.0%
COC(=O)/C=c1/sc2nc3ccccc3n2c1=O	-4.9%	4.6%	-28.3%	-3.8%	-80.0%
Cc1cccc(OCC(=O)Nc2cc(C)ccc2O)c1	-4.1%	8.7%	-6.0%	-0.1%	-30.3%
Cc1ccccc1CNC(=O)c1ccc(Cn2c(SCc3ccccc3)nc3cccnc32)cc1	nt	nt	8.8%	nt	nt
CC(=O)Nc1cccc(NC(=O)CSc2ncc(-c3ccc(Cl)cc3)n2Cc2ccco2)c1	1.0%	?	?	12.6µM*	-14.7%
CCN1CCN(Cc2ccccc2NC(=O)Nc2ccc(C)cc2)CC1	3.2%	-1.8%	-18.5%	-8.5%	-10.8%
CCOc1ccc(NC(=O)CSC2=Nc3ccccc3C3=NC(CC(=O)NCc4ccccc4OC)C(=O)N23)cc1 (stereo not given)	nt	0.2%	8.3%	-5.2%	18.5%[10.9 µM]
COCC(=O)N1c2nc(-c3ccco3)nn2C2(CCCCC2)[C@@H]2CCCC[C@@H]21	nt	0.6%	-2.5%	0.4%	-6.8%[10.9 µM]
CC1CCc2nc(NC(=O)Cc3ccc(Cl)cc3)sc2C1 (stereo not given)	nt	?	30.4%	-4.8%	-4.4%[10.9 µM]
COC(=O)c1ccc2c(=O)n(CCCCCC(=O)N3CCN(c4cc(Cl)ccc4C)CC3)c(=O)[nH]c2c1	nt	-0.3%	6.31µM*	3.98µM*	-11.5%[10.9 µM]
Oc1ccc(Br)cc1-c1cc(-c2ccccc2)n[nH]1	nt	nt	2.8%	?	nt
CCOc1cccc2c1OC(c1cc(OC)c(OC)c(OC)c1)N1N=C(c3ccc(C)o3)CC21 (stereo not given)	nt	nt	11.2µM*	?	nt
CC(C)(C)C(=O)[C@H]([C@@H](c1ccccc1)N1CCOCC1)N1CCOCC1	1.7%[11.4 µM]	-0.1%[11.4 µM]	-5.3%[9.22 µM]	-2.9%[9.22 µM]	nt
Oc1ccc(NCc2ccc(OCc3ccccc3Cl)cc2)cc1	nt	?	?	10µM*	-65.0%[10.9 µM]
CN(c1ccccc1C(=O)O)S(C)(=O)=O	0.1%	1.8%	-3.3%	11.4%	nt
Cc1ccc(CN2C(=O)C(=O)c3cc(Br)cc(C)c32)cc1	nt	?	?	10µM*	-23.1%[10.9 µM]
COc1ccc(OC)c(NC(=O)c2sc3nc4c(cc3c2N)CCCCCC4)c1	nt	?	?	12.6µM*	-19.0%[10.9 µM]
Cc1nn(C(C)(C)C)c(OC(=O)c2ccc3c(c2)OCO3)c1S(=O)(=O)c1ccccc1	0.4%	-1.9%	-19.3%	15.8µM*	11.6%
